Structures are written as SMILES. Results filed as inconclusive are left out. Activity calls are given as the source filed them. Calls follow the shape of the dose curve; as a rule, active = well fitted inhibition curve with a large enough effect; inconclusive = small, poorly fitted or top-dose-only effect; inactive = no such curve, though single readings can be large or run the other way.
Potency is read from the fitted curve at half-maximal effect.

This experiment has as its target Luciferin 4-monooxygenase (Photinus pyralis) (UniProt P08659). The experiment in a line: Confirmatory firefly luciferase (FLuc) qHTS assay for identification of artifact compounds.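 As to activity change, negative = inhibition: 0% = DMSO and -100% = no enzyme control.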 The settings on record: purified FLuc enzyme, luminescence, 5 min; series mostly up to 38.9 µM; activity change, negative = inhibition: at the top concentration. In a few lines: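 Purified Photinus pyralis luciferase (10 nM) with D-luciferin and ATP each 10 uM, pH 7.6 Tris-acetate; compounds preincubated 15 min with substrate, 5 min after enzyme; luminescence normalized to no-enzyme and DMSO, 4-parameter Hill fit.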
For the compound `COc1cccc(C2c3c(ncn(-c4cccc(C#N)c4)c3=N)Oc3ccc4ccccc4c32)c1` (configuration not stated), the “activity change, negative = inhibition” value is -7.28% (inactive).

As to `O=C1CCc2cc([S+](=O)([O-])NC3CCOCC3)ccc2N1`, the “activity change, negative = inhibition” value is -0.811% (inactive).

Consider `CCC(=O)N1CCc2cc(CNC(=O)Nc3cc(OC)c(OC)c(OC)c3)ccc21`, for which the “activity change, negative = inhibition” value is 0.174% (inactive).

On to `C[C@H](NC(c1ccc(F)cc1)c1ccc2cccnc2c1O)c1ccccc1` (some centres not stated), for which the “activity change, negative = inhibition” value is -7.17% (inactive).

`CCc1cccc(NC(=O)C2CCC(CNS(=O)(=O)c3csc(C(N)=O)c3)CC2)c1` (configuration not stated): the “activity change, negative = inhibition” value was -1.53% (inactive).

Regarding `CC(=O)Nc1oc(-c2cccc3ccccc23)nc1C#N`, the “activity change, negative = inhibition” value is 59.2% (inactive).

Turning to `CCCOc1ccc(C(=O)Nc2ccc3oc(-c4ccncc4)nc3c2)cc1`, the “activity change, negative = inhibition” value was 111% (inactive).

Regarding `CC(=O)Nc1sc2c(c1-c1ccc(Cl)cc1)CCNC2`, the “activity change, negative = inhibition” value is 3.64% (inactive).

`Cc1ccc(CN(C(=O)COc2ccc([N+](=O)[O-])cc2)c2ccccn2)cc1`: the “activity change, negative = inhibition” value is -0.0502% (inactive).

`CCC(Sc1ncc(S(=O)(=O)c2ccc(Cl)cc2)c(=O)[nH]1)C(=O)Nc1ccc(OC)cc1` (configuration not stated): the “activity change, negative = inhibition” value was 1.34% (inactive).

As to `CCCCN(CCCC)C(=O)c1cc2c(=O)n3ccccc3nc2s1`, the “activity change, negative = inhibition” value is 2.17% (inactive).

Turning to `CC(C)CN(CCNC(=O)c1cn(C)c2ccc(S(=O)(=O)N3CCOCC3)cc2c1=O)CC(C)C`, the “activity change, negative = inhibition” value was 10.8% (inactive).

With `Cn1c(=O)[nH]c2cc(-c3noc(-c4cccc(Cl)c4)n3)ccc21`, the “activity change, negative = inhibition” value was 53% (inactive).

For the compound `COCCn1c(C)cc(O)c(C(c2ccc(OC)cc2)N2CCN(c3ccccc3)CC2)c1=O` (configuration not stated), the “activity change, negative = inhibition” value is -0.651% (inactive).

Turning to `O=c1oc2ccc(Br)cc2cc1-c1csc(-c2ccc(Cl)cc2)n1`, the “activity change, negative = inhibition” value is 1.83% (inactive).

Turning to `C[C@H](CCC(=O)NCCS(=O)(=O)O)C1CC[C@H]2C3CC[C@@H]4C[C@H](O)CC[C@]4(C)C3C[C@H](O)[C@]12C` (some centres not stated), the “activity change, negative = inhibition” value is -6% (inactive).

In the case of `COc1ccc(-c2ccc(=O)n(CC(=O)Nc3ccc(OC)c(OC)c3)n2)cc1`, the “activity change, negative = inhibition” value is 9.34% (inactive).

As to `COc1ccc(C(=O)Nc2noc3ccccc23)cc1`, the Potency is 864 nM (active).

Turning to `COCCNC(=O)CCCn1c(SCC(=O)Nc2cccc(C)c2)nc2c(sc3ccccc32)c1=O`, the “activity change, negative = inhibition” value is -5.42% (inactive).

As to `O=c1cc(-c2ccc(O)cc2)oc2cc(O[C@@H]3O[C@H](CO)[C@H](O)[C@H](O)[C@H]3O)cc(O)c12`, the “activity change, negative = inhibition” value is 4.69% (inactive).

As for `CCOC(=O)c1c(S(=O)(=O)NCC(=O)N2CCN(c3cc(C)ccc3C)CC2)c(C)n(C)c1C`, the “activity change, negative = inhibition” value is 3.41% (inactive).

In the case of `O=C(Cc1ccccc1)Nc1ccc2oc(-c3cccnc3)nc2c1`, the “activity change, negative = inhibition” value is -9.51% [at 78.4 µM] (inactive).

These data come from PubChem BioAssay AID1845227 (National Center for Advancing Translational Sciences (NCATS), 2023).
